In all, about 320,000 compounds went through this assay and about 22,000 (6.9%) were called active. Another 27% or so got no clear call; they are omitted. Calls come from the whole dose curve; as a rule, active = well fitted inhibition curve with a large enough effect; inconclusive = small, poorly fitted or top-dose-only effect, or another doubt; inactive = no such curve, though single readings can be large or run the other way. Many of the other results were omitted from the sample, so actives are more common in it than they were.

Consider 63 compounds from PubChem BioAssay AID504834 (National Center for Advancing Translational Sciences (NCATS), 2011).
% is set by controls: 0 for no effect and ±100 for the full control effect; potency is the fitted concentration of half-maximal effect.

This experiment can be described thus: Primary qHTS for delayed death inhibitors of the malarial parasite plastid, 96 hour incubation. Particulars: P. falciparum luciferase reporter growth; series mostly up to 28.7 µM; activity change, negative = inhibition: at the top concentration. The essentials: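 Two parasite generations (96 h, 37 C, 5% CO2) of compound exposure in infected erythrocytes (0.05% parasitemia, 2% hematocrit). Luciferase-reporter P. falciparum; decreased luminescence indicates inhibited growth, aimed at apicoplast-acting delayed death.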
(In general: qHTS replaces the single test concentration by a dilution series.)
For `CCn1c(Cc2ccc(OC)cc2)nnc1SCC(=O)Nc1ccc(N2CCOCC2)cc1`, the “activity change, negative = inhibition” value is 32.6% (inactive).
Same read-out and setting: the result for `CCn1c(SCC(=O)NC2CCCC2)nnc1-c1ccoc1C` reads 251% (inactive); that for `O=C(NNC(=O)c1cccc(S(=O)(=O)Nc2ccc(Cl)cc2)c1)c1ccc(=O)[nH]c1`, 17.2% (inactive); that for `COc1ccc(NS(=O)(=O)c2ccc(NC(=O)c3ccc(N(C)S(C)(=O)=O)cc3)cc2)cc1`, 16.5% (inactive).
For `CCN(CC)c1ccc(NC(=O)c2ccc(=O)[nH]c2)cc1S(=O)(=O)Nc1ccc(OC)cc1`, the Potency is 9.28 µM (active).
Regarding `COc1ccc(S(=O)(=O)n2cnc3ccccc32)c(C)c1`, the “activity change, negative = inhibition” value is 17.7% (inactive).
Still for that read-out and setting: as for `CCCc1c(C(=O)N/N=C(\C)CCc2ccc(OC)cc2)nnn1-c1nonc1N`, the figure is 41% (inactive); as for `CCN1CCN(C(=O)N(Cc2ccc(Cl)cc2)S(=O)(=O)c2ccc(C)cc2)CC1`, -8.07% (inactive); as for `O=C(CSc1n[nH]c(-c2cccnc2)n1)Nc1ccc(Cl)cc1`, 4.9% (inactive).
Turning to `CC(C)CN(C(=O)c1ccc2c(c1)OCO2)C1CCS(=O)(=O)C1` (stereo not drawn), the “activity change, negative = inhibition” value is 39.1% (inactive).
Same read-out and setting: as for `O=C(CN1C(=O)COc2ccccc21)NCCN1CCc2ccccc2C1`, the figure is 9.16% (inactive).
Same read-out and setting: the result for `O=C(CN1C(=O)COc2ccc(Cl)cc21)Nc1ccc(N2CCOCC2)cc1` reads 5.66% (inactive).
Regarding `O=C(CN1C(=O)COc2ccccc21)Nc1ccc(F)cc1`, the Potency was 1.47 µM (active).
In the case of `O=C(CCCN1C(=O)/C(=C/c2cccs2)SC1=S)Nc1ccc(O)cc1`, the “activity change, negative = inhibition” value is -7.03% (inactive).
Same read-out and setting: as for `NS(=O)(=O)c1ccc(CCNC(=O)CN2C(=O)c3ccccc3S2(=O)=O)cc1`, the figure is -1.1% (inactive).
Still for that read-out and setting: as for `CCN(C(=O)CSc1ncnc2sccc12)c1c(N)n(Cc2ccccc2)c(=O)[nH]c1=O`, the figure is -7.47% (inactive).
On the same count and under the same terms, as for `COc1cccc(OC)c1C(=O)Nc1ccc2c(c1)n(C)c(=O)n2C`, the figure is -1.38% (inactive).
As for `COc1ccc(C(=O)NC2CC2)cc1OC1CCN(C/C=C/c2ccccc2)CC1`, the Potency is 11.7 µM (active).
In the case of `COc1ccc(C(=O)NC2CC2)cc1OC1CCN(Cc2ccc(SC)cc2)CC1`, the “activity change, negative = inhibition” value was 4.51% (inactive).
Same read-out and setting: as for `COc1ccc(C(=O)N(C)CC(O)c2ccccc2)cc1OC1CCN(C(C)=O)CC1` (stereo not drawn), the figure is 52.3% (inactive); as for `O=C(NCCc1ccccn1)c1nc(Cn2cc([N+](=O)[O-])cn2)no1`, 1.54% (inactive).
The same measure, in the same setting: as for `CC(OC(=O)CNC(=O)c1cccc(F)c1)C(=O)NC1CCCCC1C` (stereo not drawn), the figure is -0.897% (inactive); as for `O=[N+]([O-])c1ccc(C=Nc2ccc(Cl)cc2Cl)s1`, 0% (inactive).
For `COC(=O)c1ccc(C)c(NC(=O)C2CC(=O)N(C3CCCC(C)C3C)C2)c1` (stereo not drawn), the “activity change, negative = inhibition” value is -0.079% (inactive).
The same measure, in the same setting: as for `COC(=O)c1ccccc1NC(=O)C1CCN(C(=O)N2CCOc3ccccc32)CC1`, the figure is 16.7% (inactive); as for `O=C(COC(=O)c1cccc(Cl)c1)Nc1ccc2[nH]c(=O)[nH]c2c1`, 3.17% (inactive).
Same read-out and setting: the result for `Cc1ccc(CN(CC(=O)NCC2CCCO2)S(=O)(=O)c2ccc(C)cc2)cc1` (stereo not drawn) reads -10.6% (inactive).
On the same count and under the same terms, the result for `CC(=O)Nc1ccc(NC(=O)CN2C(=O)COc3ccc(S(=O)(=O)N4CCCCC4)cc32)cc1` reads 1.73% (inactive); that for `Cc1ccn2c(=O)nc(SCC(=O)NCc3ccc4c(c3)OCO4)nc2c1`, 7.6% (inactive).
Consider `CCn1c(C(O)c2cc(OC)ccc2OC)nc2ccccc21` (stereo not drawn), for which the Potency was 9.28 µM (active).
With `CCOc1ccc(-c2nc(N)ncc2-c2ccccc2OC)c(O)c1`, the “activity change, negative = inhibition” value was -0.615% (inactive).
Same read-out and setting: the result for `COc1ccc(-c2[nH]ncc2CN(C)Cc2c(C)n[nH]c2C)c(OC)c1` reads 0.962% (inactive); that for `C=C(C)COc1ccc(-c2ncncc2-c2ccc(OC)cc2)c(O)c1`, 0% (inactive).
As to `COc1ccc(/C=C/C(=O)NC(=S)NN2CCCCC2c2cccnc2)cc1` (stereo not drawn), the Potency is 13.1 µM (active).
Take `Cc1nc(NC(=O)c2ccc3c(c2)OCCO3)ccc1Br`: the “activity change, negative = inhibition” value is -5.44% (inactive).
Regarding `CCOc1ccc(NC(=O)COc2ccc(C(=O)N3CCC(C(N)=O)CC3)cc2OC)cc1`, the “activity change, negative = inhibition” value was -3.23% (inactive).
Still for that read-out and setting: as for `CCOc1cc(CN2CCN(C(=O)CC(C)C)CC2)ccc1OC`, the figure is 26.4% (inactive); as for `COC(=O)Cc1ccc(OC(=O)C2CCN(S(=O)(=O)c3ccc(OC)c(OC)c3)CC2)cc1`, -0.567% (inactive).
Consider `CN(Cc1ccccc1)C(=O)C1CCCN(c2ncnc3c2nc2n3CCCCC2)C1` (stereo not drawn), for which the Potency is 14.7 µM (active).
Regarding `Cc1ccc(C)c(C(=O)COC(=O)Cn2[nH]c(=O)c3ccccc3c2=O)c1`, the “activity change, negative = inhibition” value is -4.63% (inactive).
Turning to `COc1ccc2ccccc2c1/C=N/NC(=O)c1cc(C)[nH]n1`, the “activity change, negative = inhibition” value was 2.41% (inactive).
Still for that read-out and setting: the result for `COC(=O)c1ccc(COC(=O)c2cnc(Cl)c(Cl)c2)cc1` reads 40.3% (inactive); that for `CCOc1ccc(CCNC(=O)COC(=O)CCS(=O)(=O)c2ccc(C)cc2)cc1OCC`, 7.41% (inactive); that for `CCC(C(=O)N1CCN(S(=O)(=O)c2sc(C(=O)O)c(C)c2C(=O)O)CC1)c1ccccc1` (stereo not drawn), -12.6% (inactive).
Same read-out and setting: the result for `CN(C(=O)CN1C(=O)CCSc2ccc(S(=O)(=O)N3CCCC3)cc21)c1ccccc1` reads -15.5% (inactive).
Same read-out and setting: the result for `COc1ccc(S(=O)(=O)N2CCC(C(=O)N3CCCC3)CC2)cc1C` reads -10.4% (inactive); that for `COc1cc(C(=O)NNC(=O)c2ccc(S(=O)(=O)N3CCCCC3)cc2)cc(OC)c1OC`, 73.2% (inactive).
As to `CCn1c(CC(=O)Nc2ccc(C)cc2)nnc1SCC(=O)Nc1nc(C)cs1`, the “activity change, negative = inhibition” value is 75.3% (inactive).
With `COc1ccc(S(=O)(=O)N2CCCCC2)cc1Br`, the “activity change, negative = inhibition” value is -13.7% (inactive).
Regarding `Cc1cccc(NC(=O)c2sc3nc4c(c(-c5ccco5)c3c2N)CCC4)c1`, the Potency is 1.85 µM (active).
With `O=C(CSc1nnnn1C1CCCC1)N1CCCCC1`, the Potency was 0.586 µM (active).
For `CCOc1ccc(-c2n[nH]c(C)c2-c2ccccn2)c(O)c1`, the “activity change, negative = inhibition” value was 8.94% (inactive).
Still for that read-out and setting: as for `COc1ccc(N=Nc2ccc(O)c(P(=O)(c3ccccc3)c3ccccc3)c2)cc1`, the figure is 28% (inactive); as for `CCc1nc2nc(C)c(NS(=O)(=O)c3ccc4c(c3)CCCC4)c(=O)n2[nH]1`, -11.6% (inactive); as for `C=CCn1cc(Cl)cc(C(=O)Nc2ccccc2)c1=O`, 21.7% (inactive).
Same read-out and setting: as for `CCOc1ccc(N/C=C/C(=O)c2cc(OC)c(OC)c(OC)c2)cc1`, the figure is 7.64% (inactive); as for `Cc1cccc(NC(=O)CSCC(=O)Nc2nnc(C3CC3)s2)c1`, -13.4% (inactive).
Same read-out and setting: the result for `NC(=O)NC(=O)C(OC(=O)CCNS(=O)(=O)c1ccccc1)c1ccccc1` (stereo not drawn) reads 78.3% (inactive); that for `COc1ccc2c(c1)c1nc3n(c(=O)c1n2CC(=O)Nc1ccccc1)CCS3`, 6.4% (inactive).
As to `COc1ccc(C)cc1NC(=S)N1CCOCC1`, the Potency was 10.4 µM (active).
The same measure, in the same setting: the result for `Cc1[nH]nc(-c2ccc(OCc3cnn(-c4ccccc4)c3)cc2O)c1Oc1ccc(Cl)cc1` reads 13.1 µM (active).
Regarding `COCCn1c(SCC(=O)Nc2ccc3c(c2)CCC3)nc2ccccc2c1=O`, the “activity change, negative = inhibition” value was 0% (inactive).
The same measure, in the same setting: the result for `O=C(OCC1OC(Oc2ccc(O)cc2)C(O)C(O)C1O)c1ccccc1` (stereo not drawn) reads 11.3% (inactive).
